In ChEMBL document CHEMBL1961873, “Compounds: GSK PKIS; Assays: Nanosyn kinase panel” (2012):

Legend:
[1] = target: T1, Serine/threonine-protein kinase D2 (Homo sapiens) (UniProt Q9BZL6); conditions: at 1 µM;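 also: mean value of PRKD2 inhibition, from the GSK PKIS screening panel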
T1 sequence (whole entry): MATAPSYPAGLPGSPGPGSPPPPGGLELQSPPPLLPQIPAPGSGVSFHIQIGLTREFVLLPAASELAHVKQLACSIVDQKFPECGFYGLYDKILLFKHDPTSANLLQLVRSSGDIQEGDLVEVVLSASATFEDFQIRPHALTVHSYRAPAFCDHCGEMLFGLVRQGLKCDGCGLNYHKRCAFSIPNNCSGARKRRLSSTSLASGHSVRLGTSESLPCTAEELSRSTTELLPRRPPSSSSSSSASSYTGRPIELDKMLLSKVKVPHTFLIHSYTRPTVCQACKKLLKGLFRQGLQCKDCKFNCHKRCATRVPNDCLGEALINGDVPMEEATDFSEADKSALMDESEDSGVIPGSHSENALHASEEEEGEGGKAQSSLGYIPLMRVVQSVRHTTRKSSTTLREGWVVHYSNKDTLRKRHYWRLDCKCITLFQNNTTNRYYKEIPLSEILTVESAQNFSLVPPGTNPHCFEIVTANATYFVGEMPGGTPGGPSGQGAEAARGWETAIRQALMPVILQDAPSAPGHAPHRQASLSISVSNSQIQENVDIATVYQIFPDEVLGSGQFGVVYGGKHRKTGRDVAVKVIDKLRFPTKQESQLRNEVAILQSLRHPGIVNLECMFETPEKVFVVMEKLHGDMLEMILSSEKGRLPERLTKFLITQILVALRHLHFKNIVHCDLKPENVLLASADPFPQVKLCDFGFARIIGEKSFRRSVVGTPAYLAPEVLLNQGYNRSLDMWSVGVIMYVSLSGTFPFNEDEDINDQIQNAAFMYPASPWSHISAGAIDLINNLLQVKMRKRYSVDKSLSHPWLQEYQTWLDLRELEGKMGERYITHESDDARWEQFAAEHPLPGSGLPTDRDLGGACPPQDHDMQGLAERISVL

[2] = target: T2, Serine/threonine-protein kinase D3 (Homo sapiens) (UniProt O94806); conditions: at 0.1 µM
T2 sequence (whole entry): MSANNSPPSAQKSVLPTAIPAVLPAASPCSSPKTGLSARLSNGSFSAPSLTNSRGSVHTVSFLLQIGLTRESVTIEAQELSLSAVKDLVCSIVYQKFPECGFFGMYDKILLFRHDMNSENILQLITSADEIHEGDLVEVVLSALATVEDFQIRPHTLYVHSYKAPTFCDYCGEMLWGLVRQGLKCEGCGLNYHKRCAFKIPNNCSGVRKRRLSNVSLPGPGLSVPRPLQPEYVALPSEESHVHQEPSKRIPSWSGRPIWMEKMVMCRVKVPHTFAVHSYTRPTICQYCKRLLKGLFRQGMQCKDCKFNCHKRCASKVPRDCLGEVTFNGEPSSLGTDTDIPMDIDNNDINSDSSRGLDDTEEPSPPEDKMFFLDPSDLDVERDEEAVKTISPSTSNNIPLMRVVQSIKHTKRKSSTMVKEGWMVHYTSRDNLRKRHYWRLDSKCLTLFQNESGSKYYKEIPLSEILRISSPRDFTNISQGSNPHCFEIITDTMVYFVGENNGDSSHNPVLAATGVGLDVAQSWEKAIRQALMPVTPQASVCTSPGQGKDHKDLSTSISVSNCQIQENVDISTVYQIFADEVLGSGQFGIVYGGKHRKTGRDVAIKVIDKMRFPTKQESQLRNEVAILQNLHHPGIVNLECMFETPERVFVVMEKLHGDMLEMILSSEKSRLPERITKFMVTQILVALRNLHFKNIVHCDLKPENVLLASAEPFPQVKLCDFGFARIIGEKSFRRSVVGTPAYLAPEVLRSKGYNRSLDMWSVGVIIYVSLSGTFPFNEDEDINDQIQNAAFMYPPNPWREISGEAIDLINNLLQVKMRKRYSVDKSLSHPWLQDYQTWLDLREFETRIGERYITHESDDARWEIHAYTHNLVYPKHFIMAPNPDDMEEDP

[3] = target: T2, Serine/threonine-protein kinase D3 (Homo sapiens); conditions: at 1 µM
[4] = target: T3, cGMP-dependent protein kinase 1 (Homo sapiens) (UniProt Q13976); conditions: at 0.1 µM
T3 sequence (whole entry): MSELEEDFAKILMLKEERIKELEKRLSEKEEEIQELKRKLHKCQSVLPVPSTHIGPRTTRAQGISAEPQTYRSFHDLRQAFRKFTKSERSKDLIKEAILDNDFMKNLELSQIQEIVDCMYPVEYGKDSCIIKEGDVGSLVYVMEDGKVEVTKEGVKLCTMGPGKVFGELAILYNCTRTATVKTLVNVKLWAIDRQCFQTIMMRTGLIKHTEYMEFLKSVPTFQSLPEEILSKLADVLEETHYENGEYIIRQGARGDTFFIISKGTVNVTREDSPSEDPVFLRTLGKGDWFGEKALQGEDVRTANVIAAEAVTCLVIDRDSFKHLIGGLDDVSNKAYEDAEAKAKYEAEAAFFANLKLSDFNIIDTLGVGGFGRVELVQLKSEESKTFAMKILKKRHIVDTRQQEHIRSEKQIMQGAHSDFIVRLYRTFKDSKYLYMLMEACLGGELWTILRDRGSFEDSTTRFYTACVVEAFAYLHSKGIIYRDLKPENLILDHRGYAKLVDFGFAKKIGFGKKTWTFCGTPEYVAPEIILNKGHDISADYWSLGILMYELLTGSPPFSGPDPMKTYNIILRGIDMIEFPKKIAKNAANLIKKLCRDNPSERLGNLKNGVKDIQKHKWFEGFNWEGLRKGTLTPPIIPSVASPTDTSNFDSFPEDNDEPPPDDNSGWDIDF

[5] = target: T3, cGMP-dependent protein kinase 1 (Homo sapiens); conditions: at 1 µM
[6] = target: T4, cGMP-dependent protein kinase 2 (Homo sapiens) (UniProt Q13237); conditions: at 0.1 µM
T4 sequence (whole entry): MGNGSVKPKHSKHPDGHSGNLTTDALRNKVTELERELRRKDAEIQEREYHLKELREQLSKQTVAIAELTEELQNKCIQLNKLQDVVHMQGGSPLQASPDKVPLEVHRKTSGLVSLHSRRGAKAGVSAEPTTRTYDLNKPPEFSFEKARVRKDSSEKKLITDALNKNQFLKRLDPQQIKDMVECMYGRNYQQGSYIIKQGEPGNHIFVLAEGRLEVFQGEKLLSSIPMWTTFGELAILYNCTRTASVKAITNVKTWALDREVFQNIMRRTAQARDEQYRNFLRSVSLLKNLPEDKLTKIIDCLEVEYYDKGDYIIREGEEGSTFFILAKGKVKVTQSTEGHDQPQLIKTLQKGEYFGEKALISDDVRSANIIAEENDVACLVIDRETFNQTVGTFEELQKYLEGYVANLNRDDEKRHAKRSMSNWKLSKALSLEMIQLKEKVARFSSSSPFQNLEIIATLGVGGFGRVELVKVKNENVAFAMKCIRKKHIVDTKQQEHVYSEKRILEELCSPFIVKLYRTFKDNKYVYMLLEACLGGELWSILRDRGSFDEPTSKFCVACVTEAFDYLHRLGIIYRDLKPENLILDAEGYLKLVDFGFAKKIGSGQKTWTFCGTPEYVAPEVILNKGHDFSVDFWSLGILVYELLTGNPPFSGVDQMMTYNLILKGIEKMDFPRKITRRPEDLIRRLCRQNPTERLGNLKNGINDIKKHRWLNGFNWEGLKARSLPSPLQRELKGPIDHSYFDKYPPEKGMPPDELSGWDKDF

[7] = target: T4, cGMP-dependent protein kinase 2 (Homo sapiens); conditions: at 1 µM
[8] = target: T5, cAMP-dependent protein kinase catalytic subunit PRKX (Homo sapiens) (UniProt P51817); conditions: at 0.1 µM
T5 sequence (whole entry): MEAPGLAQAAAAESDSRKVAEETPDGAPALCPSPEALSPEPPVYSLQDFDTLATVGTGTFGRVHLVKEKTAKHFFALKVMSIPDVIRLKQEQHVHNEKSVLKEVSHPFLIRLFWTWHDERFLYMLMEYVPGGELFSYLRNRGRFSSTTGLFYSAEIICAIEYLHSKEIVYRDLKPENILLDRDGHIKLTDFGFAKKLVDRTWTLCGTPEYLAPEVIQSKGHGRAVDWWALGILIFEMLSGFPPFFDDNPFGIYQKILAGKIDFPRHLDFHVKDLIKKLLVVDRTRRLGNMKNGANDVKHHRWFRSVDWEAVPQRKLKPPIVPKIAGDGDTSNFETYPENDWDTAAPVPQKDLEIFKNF

[9] = target: T5, cAMP-dependent protein kinase catalytic subunit PRKX (Homo sapiens); conditions: at 1 µM
[10] = target: Rho-associated protein kinase 1 (Homo sapiens) (UniProt Q13464); conditions: at 0.1 µM
Sequence of Rho-associated protein kinase 1 (Homo sapiens) (Q13464 2-1354 limits assumed): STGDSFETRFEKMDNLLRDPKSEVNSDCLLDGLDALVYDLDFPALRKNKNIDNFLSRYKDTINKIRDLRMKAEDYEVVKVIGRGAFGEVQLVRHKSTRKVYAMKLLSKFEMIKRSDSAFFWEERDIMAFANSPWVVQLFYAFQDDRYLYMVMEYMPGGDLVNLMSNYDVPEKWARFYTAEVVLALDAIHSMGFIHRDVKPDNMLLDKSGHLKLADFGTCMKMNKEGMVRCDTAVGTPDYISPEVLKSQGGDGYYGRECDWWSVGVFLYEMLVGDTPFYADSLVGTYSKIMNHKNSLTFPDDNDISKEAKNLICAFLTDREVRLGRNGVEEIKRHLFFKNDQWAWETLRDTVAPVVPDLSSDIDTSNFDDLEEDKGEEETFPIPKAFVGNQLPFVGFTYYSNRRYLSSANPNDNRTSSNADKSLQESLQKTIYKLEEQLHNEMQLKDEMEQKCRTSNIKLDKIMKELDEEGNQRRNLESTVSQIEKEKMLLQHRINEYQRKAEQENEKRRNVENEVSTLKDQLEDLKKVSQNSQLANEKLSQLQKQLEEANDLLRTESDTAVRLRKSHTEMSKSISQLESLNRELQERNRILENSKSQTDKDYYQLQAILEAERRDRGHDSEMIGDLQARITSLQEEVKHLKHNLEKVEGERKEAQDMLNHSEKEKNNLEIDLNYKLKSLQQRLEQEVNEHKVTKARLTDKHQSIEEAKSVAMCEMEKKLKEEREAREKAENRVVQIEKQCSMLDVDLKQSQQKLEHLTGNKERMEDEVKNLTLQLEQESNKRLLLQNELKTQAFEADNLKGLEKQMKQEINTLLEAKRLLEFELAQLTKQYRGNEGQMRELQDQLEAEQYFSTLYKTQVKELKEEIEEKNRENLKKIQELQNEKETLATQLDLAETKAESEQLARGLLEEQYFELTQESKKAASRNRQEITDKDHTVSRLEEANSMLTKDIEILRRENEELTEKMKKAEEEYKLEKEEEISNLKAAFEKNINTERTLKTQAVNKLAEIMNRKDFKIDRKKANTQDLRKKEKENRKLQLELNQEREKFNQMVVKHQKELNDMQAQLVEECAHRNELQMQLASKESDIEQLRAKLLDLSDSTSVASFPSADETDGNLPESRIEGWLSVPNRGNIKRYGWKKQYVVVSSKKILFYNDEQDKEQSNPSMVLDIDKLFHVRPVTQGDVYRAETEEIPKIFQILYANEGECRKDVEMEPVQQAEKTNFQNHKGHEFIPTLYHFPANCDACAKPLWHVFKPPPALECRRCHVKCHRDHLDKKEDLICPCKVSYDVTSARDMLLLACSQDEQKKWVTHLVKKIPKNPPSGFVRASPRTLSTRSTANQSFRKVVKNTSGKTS

[11] = target: Rho-associated protein kinase 1 (Homo sapiens) (UniProt Q13464); conditions: at 1 µM
[12] = target: Rho-associated protein kinase 2 (Homo sapiens) (UniProt O75116); conditions: at 0.1 µM
Sequence of Rho-associated protein kinase 2 (Homo sapiens) (O75116 whole entry, looked up): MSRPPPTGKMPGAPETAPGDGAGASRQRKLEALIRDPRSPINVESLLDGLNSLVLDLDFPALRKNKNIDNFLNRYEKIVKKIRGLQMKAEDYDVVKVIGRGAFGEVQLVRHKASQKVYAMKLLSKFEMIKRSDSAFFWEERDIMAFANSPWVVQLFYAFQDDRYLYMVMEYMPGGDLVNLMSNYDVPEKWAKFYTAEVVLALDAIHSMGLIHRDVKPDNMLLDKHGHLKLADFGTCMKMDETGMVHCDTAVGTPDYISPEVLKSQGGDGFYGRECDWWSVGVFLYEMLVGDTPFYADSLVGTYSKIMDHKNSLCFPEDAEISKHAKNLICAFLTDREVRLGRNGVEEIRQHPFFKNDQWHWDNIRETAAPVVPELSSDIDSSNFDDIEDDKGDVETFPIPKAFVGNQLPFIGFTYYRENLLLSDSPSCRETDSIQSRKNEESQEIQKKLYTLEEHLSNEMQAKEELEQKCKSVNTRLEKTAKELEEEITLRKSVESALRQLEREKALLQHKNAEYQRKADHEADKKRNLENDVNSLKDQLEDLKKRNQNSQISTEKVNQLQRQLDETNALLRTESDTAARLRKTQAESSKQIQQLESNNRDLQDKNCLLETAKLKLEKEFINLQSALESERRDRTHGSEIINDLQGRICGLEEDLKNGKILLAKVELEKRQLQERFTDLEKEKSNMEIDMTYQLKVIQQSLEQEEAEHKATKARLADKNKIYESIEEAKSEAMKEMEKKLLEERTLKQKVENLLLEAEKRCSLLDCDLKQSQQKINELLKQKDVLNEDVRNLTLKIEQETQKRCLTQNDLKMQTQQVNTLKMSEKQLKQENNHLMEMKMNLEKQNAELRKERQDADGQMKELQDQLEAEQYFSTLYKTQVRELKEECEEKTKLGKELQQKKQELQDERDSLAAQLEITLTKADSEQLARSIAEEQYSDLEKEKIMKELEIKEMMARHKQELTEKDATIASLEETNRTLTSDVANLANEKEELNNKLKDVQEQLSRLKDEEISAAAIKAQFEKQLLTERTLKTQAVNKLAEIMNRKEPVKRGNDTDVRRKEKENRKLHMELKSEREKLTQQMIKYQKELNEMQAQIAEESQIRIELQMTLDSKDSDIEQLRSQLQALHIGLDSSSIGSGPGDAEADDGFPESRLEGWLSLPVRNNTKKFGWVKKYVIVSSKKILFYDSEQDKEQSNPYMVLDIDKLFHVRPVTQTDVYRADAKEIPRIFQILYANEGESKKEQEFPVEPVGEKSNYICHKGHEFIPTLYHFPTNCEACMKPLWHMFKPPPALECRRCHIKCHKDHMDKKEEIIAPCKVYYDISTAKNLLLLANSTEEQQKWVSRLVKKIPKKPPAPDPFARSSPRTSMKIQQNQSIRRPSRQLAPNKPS

[13] = target: Rho-associated protein kinase 2 (Homo sapiens) (UniProt O75116); conditions: at 1 µM
[14] = target: Ribosomal protein S6 kinase alpha-1 (Homo sapiens) (UniProt Q15418); conditions: at 0.1 µM
[15] = target: Ribosomal protein S6 kinase alpha-1 (Homo sapiens) (UniProt Q15418); conditions: at 1 µM
[16] = target: Ribosomal protein S6 kinase alpha-3 (Homo sapiens) (UniProt P51812); conditions: at 0.1 µM
Sequence of Ribosomal protein S6 kinase alpha-3 (Homo sapiens) (P51812 whole entry): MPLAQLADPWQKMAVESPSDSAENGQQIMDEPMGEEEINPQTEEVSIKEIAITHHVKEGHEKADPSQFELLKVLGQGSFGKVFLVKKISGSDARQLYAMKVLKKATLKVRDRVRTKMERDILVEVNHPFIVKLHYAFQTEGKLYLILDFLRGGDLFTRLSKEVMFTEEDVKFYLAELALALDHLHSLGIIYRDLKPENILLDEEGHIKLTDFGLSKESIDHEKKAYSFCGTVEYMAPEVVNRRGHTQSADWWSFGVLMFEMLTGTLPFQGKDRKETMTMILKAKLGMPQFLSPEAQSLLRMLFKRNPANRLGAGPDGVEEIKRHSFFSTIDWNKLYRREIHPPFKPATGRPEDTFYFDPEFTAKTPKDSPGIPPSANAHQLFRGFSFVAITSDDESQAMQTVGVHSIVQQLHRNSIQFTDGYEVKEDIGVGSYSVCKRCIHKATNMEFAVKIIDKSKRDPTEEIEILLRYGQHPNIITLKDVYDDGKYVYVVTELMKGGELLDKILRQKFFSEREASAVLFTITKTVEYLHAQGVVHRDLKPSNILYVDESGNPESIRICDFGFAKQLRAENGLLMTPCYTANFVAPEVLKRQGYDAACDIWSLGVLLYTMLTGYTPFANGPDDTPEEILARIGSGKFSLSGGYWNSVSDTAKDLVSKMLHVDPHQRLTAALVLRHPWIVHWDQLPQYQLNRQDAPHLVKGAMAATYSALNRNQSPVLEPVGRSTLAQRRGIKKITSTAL

[17] = target: Ribosomal protein S6 kinase alpha-3 (Homo sapiens) (UniProt P51812); conditions: at 1 µM
[18] = target: Ribosomal protein S6 kinase alpha-2 (Homo sapiens) (UniProt Q15349); conditions: at 0.1 µM
Sequence of Ribosomal protein S6 kinase alpha-2 (Homo sapiens) (Q15349 whole entry): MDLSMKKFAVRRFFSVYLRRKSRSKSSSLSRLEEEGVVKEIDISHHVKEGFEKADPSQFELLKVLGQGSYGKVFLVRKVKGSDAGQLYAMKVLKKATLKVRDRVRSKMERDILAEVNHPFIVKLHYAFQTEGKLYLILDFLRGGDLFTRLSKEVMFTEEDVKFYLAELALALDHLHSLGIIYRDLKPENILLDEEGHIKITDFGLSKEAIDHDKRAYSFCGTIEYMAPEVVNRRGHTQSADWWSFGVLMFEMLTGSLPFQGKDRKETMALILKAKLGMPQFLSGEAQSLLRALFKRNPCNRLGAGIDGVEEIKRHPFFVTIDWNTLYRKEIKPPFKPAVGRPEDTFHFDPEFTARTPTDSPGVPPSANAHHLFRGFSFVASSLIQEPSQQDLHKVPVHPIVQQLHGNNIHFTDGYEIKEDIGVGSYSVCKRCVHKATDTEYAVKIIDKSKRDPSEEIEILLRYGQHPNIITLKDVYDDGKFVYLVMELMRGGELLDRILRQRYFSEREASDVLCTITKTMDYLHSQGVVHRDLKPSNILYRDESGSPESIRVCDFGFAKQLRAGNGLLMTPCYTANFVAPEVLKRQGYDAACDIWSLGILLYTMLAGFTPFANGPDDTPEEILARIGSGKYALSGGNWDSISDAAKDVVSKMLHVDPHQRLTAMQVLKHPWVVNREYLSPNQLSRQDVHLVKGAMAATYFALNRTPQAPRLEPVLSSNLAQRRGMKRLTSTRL

[19] = target: Ribosomal protein S6 kinase alpha-2 (Homo sapiens) (UniProt Q15349); conditions: at 1 µM
[20] = target: Ribosomal protein S6 kinase alpha-6 (Homo sapiens) (UniProt Q9UK32); conditions: at 0.1 µM;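 also: reported value is the mean inhibition of RSK4, from the GSK PKIS kinase inhibitor screen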
Sequence of Ribosomal protein S6 kinase alpha-6 (Homo sapiens) (Q9UK32 whole entry): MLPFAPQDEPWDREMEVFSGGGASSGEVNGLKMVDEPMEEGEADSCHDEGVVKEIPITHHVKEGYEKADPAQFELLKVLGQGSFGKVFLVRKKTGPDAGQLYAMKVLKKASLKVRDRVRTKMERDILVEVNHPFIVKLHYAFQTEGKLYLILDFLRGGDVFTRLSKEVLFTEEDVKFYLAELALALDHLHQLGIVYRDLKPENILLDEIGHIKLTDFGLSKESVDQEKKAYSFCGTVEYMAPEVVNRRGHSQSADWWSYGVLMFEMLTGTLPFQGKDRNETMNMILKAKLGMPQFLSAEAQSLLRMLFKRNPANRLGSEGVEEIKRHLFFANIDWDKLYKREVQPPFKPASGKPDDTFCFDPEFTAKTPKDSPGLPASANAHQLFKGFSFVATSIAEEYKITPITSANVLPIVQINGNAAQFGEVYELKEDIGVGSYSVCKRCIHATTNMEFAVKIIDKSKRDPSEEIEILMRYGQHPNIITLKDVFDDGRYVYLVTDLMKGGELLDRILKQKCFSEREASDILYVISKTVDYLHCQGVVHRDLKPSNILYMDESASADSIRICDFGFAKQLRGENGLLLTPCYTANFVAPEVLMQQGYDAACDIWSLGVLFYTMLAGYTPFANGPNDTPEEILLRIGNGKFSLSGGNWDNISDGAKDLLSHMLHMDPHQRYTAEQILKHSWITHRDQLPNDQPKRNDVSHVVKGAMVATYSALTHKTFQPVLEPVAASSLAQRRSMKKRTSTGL

SMILES | inhibition [1] | inhibition [2] | inhibition [3] | inhibition [4] | inhibition [5] | inhibition [6] | inhibition [7] | inhibition [8] | inhibition [9] | inhibition [10] | inhibition [11] | inhibition [12] | inhibition [13] | inhibition [14] | inhibition [15] | inhibition [16] | inhibition [17] | inhibition [18] | inhibition [19] | inhibition [20]
Fc1ccc(-c2nn3ncccc3c2-c2ccnc(Nc3ccc4c(c3)OCCO4)n2)cc1 | 52.1% | 8% | 48.4% | 2.53% | 4.25% | 2.03% | 3.43% | 0.43% | 0.09% | -0.74% | 1.7% | 1.49% | 2.36% | 1.15% | 4.94% | 0.37% | 1.36% | 2.3% | 4.22% | 2.06%
Cc1ccc(O)cc1Nc1ccnc2cc(-c3ccccn3)ccc12 | 34.9% | 5.74% | 18.9% | 3.58% | 1.99% | 1.7% | 3.8% | 1.87% | -2.49% | 0.91% | 3.92% | 2.07% | 0.33% | 1.44% | 0.51% | 0.48% | -0.99% | 1.68% | 2.66% | 0.21%
CCN1CCC(CC(=O)Nc2n[nH]c3nnc(-c4cccc(F)c4F)cc23)CC1 | 2.99% | 1.54% | 2.01% | 1.07% | 0.47% | 1.64% | 2.03% | 0.36% | 0.65% | 0.26% | 0.43% | 1.58% | 0.93% | 1.35% | 2.11% | 3.2% | 3.53% | 1.12% | 1.83% | 1.84%
CN1CCC(n2cnc(-c3ccc(F)cc3)c2-c2ccnc(N)n2)CC1 | 16.4% | 2.68% | 17.3% | 0.5% | 9.09% | 2.99% | 30.7% | 0.51% | 1.95% | -0.08% | 1.34% | 0.69% | 5.69% | 1.08% | 4.9% | -0.12% | 2.82% | 1.52% | 4.57% | 1.08%
CN(C)CCOc1ccc(-c2nc(-c3ccncc3)c(-c3ccc4c(c3)CC/C4=N\O)[nH]2)cc1 | 6.37% | 3.58% | 5.44% | 2.17% | 6.12% | 2.69% | 12.3% | 1.16% | 1.33% | 0.51% | 1.11% | 3.19% | 4.22% | 2.14% | 5.08% | 1.07% | 2% | 1.9% | 2.18% | 0.86%
CCCN1CCC(c2ccc(Nc3nc(Nc4cc(F)ccc4C(N)=O)c4cc[nH]c4n3)c(OC)c2)CC1 | 75.7% | 13.6% | 65.9% | 9.75% | 46.5% | 8.54% | 47% | 1.4% | 4.23% | 17.2% | 64.6% | 19.9% | 69.8% | 37.4% | 69.7% | 26.5% | 66.8% | 12% | 53.5% | 23.4%
c1ccc(-c2nc3n(c2-c2ccc4c(c2)OCO4)CCC3)nc1 | 4.47% | 2.58% | 5.25% | 2.47% | 2.75% | 1.67% | 2.85% | 0.87% | 3.61% | 3.64% | 5.65% | 5.54% | 5.37% | 4.98% | 5.39% | 4.41% | 5.78% | 1.95% | 1.35% | 1.28%
NS(=O)(=O)c1ccc(N/N=C2\C(=O)Nc3ccc4ncccc4c32)cc1 | 55.7% | 8.6% | 51.4% | 4.46% | 22.6% | 9.97% | 46.1% | -0.15% | 2.43% | 7.13% | 38.4% | 15.9% | 60.3% | 6.2% | 30.6% | 7.41% | 39.4% | 15.9% | 61.7% | 13%
